A selection: hits, their analogues and other compounds. The true share with any hit is near 1.2%.
ERG-DNA inh – inhibitors of human ERG Ets domain-DNA interaction | Potency, µM (series often up to 76.9 µM), usual class: inhibitors | actives 0.028% (n = 370,000) | fluorescence polarization, His-ERG Ets domain / labelled DNA | P11308 | AID 624246; active = well fitted inhibition curve with a large enough effect in the polarisation, with a control signal flat; inconclusive = small, poorly fitted or top-dose-only effect, or effect the other way, or a change in a side signal; inactive = no such curve, though single readings can be large or run the other way; the % refers to the polarisation;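 note: polarization taken with two DNA probes labelled with fluorescein and Texas red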
Target sequence (P11308 whole entry, looked up, the tested form may be a part): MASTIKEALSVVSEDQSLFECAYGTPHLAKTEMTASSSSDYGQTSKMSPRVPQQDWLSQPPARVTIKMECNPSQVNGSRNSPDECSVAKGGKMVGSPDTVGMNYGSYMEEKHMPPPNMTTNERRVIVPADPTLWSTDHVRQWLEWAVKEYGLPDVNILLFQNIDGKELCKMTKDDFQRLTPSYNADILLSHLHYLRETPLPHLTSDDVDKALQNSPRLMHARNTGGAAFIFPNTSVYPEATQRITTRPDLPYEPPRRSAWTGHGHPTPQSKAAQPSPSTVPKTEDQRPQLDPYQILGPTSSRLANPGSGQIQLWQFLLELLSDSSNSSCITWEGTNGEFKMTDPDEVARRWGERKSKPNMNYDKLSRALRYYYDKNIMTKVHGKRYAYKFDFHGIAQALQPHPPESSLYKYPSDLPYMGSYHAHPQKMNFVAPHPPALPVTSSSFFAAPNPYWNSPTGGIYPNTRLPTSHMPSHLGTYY
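His-tagged ERG Ets domain (1 uM in the protein solution; 300mM KCl, 50mM Tris-HCl, 1mM EDTA, 1mM DTT, pH 7.5) received compound, then a probe mix of 5 nM fluorescein-DNA and 100nM Texas-615-DNA. Fluorescence polarization was read for both dyes.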
Mito fusion act – mitochondrial division inhibition or fusion activation | S. cerevisiae fusion-defective mutant growth rescue, CellTiterGlo 48 h | Potency, µM (doses to about 46.1 µM), actives largely listed as activators | actives 0.23% (n = 320,000) | AID 485298; note: nearly all actives have a fitted effect of over 45% in size
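Compounds are tested for their ability to restore growth of mitochondrial fusion-defective yeast strains at non-permissive 37C in YPEG medium over 48 hours. Viability is quantified by luciferase luminescence.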
B2AR arrestin – beta2AR (human) beta-arrestin recruitment activity; actives 0.02% (n = 330,000); beta-arrestin recruitment to beta2AR, cell-based reporter; P07550; Potency, µM (titrated, usually from 46.1 µM), usual class: activators; note: nearly all actives have a fitted effect of over 65% in size
BRCA1 expr act – increases BRCA1 expression; Potency, µM (titrated, usually from 46.1 µM), hits mostly activators; MCF7-BRCA1-FFLuc reporter, luminescence, 48 h; response scale: scaled: vehicle 0%, 10 µM genistein 100%; actives 1.1% (n = 380,000); note: nearly all actives have a fitted effect of over 80% in size
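MCF7-BRCA1-FFLuc, 2000 cells/well; 2 h attach, 37 °C/5% CO2; compound 48 h; luciferase substrate 15 min; luminescence end-point. Norm. to genistein 10 microM max activation and DMSO; concentration-response curves fitted.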
Hits are given with their value. Unless noted, calls come from the whole dose curve; as a rule, active = well fitted curve in the direction sought with a large enough effect; inconclusive = small, poorly fitted or top-dose-only effect, or another doubt; inactive = no such curve, though single readings can be large; an effect the other way counts as inactive or inconclusive.

`CC(C)n1nnc(-c2ccc(OCc3ccccc3F)cc2)n1` gave ERG-DNA inh inactive, Mito fusion act inactive, B2AR arrestin inactive and BRCA1 expr act 4.47µM.
For COc1ccccc1-c1ccc(NC2CCCCC2)nn1 the results were ERG-DNA inh inactive, Mito fusion act inactive, B2AR arrestin inactive and BRCA1 expr act 7.08µM.
CCCc1nn2c(=O)cc(COC(=O)c3ccc(NC(=O)COc4ccccc4F)cc3)nc2s1 was read as ERG-DNA inh inactive.
CCN(CC)c1nn2c(=O)c(C(=O)NCc3ccccc3Br)cnc2s1 was read as ERG-DNA inh inactive.
Screening CCOC(=O)CNC(=O)c1ccc(SCC)cc1 returned ERG-DNA inh inactive, Mito fusion act inactive, B2AR arrestin inactive and BRCA1 expr act 12.6µM.
Screening O=C(OCc1ccccc1)c1ccccc1 returned ERG-DNA inh inactive and BRCA1 expr act inactive.
`O=C(CCN1C(=O)c2cccc3cccc(c23)C1=O)N1CCOCC1` gave ERG-DNA inh inactive, Mito fusion act inactive, B2AR arrestin inactive and BRCA1 expr act 13µM.
Screening Cc1ccc(C(=O)CSc2cc(C)nc(SCC(=O)c3ccccc3)n2)cc1 returned ERG-DNA inh inactive, Mito fusion act inactive, B2AR arrestin inactive and BRCA1 expr act inactive.
`CCOC(=O)c1cc2c(nc1NC(=S)NCc1ccccc1)CCCC2` gave ERG-DNA inh inactive, Mito fusion act inactive, B2AR arrestin inactive and BRCA1 expr act 4.47µM.
`CC(C)Oc1cccc(C(=O)NC(=S)Nc2ccccc2)c1` gave ERG-DNA inh inactive, Mito fusion act inactive, B2AR arrestin inactive and BRCA1 expr act 13µM.
O=C(COC(=O)c1cc2ccccc2oc1=O)Nc1ccc(F)cc1F was read as ERG-DNA inh inactive, Mito fusion act inactive, B2AR arrestin inactive and BRCA1 expr act 10µM.
Screening CCC(=O)NCc1csc(-c2cccs2)n1 returned ERG-DNA inh inactive, Mito fusion act inactive, B2AR arrestin inactive and BRCA1 expr act inactive.
`O=C1c2ccccc2C(=O)N1CCc1c[nH]c2ccccc12` gave ERG-DNA inh inactive, Mito fusion act inactive, B2AR arrestin inactive and BRCA1 expr act 2.24µM.
For CC(Oc1ccc(F)cc1)C(=O)Nc1nc(-c2ccc(F)cc2)ns1 (stereo not drawn) the results were ERG-DNA inh inactive.
For Cc1ccc(S(=O)(=O)Nc2cc(C)cc(CCNC=O)c2C)cc1 the results were ERG-DNA inh inactive and BRCA1 expr act inactive.
For Cc1cc(OCc2cc(C(=O)N(C)C3CCOC3)no2)cc(C)c1Cl (stereo not drawn) the results were ERG-DNA inh inactive, Mito fusion act inactive, B2AR arrestin inactive and BRCA1 expr act 2.82µM.
O=C(CN1CCCC1)Nc1ccc(NC(=O)Nc2ccccc2Cl)cc1 was read as ERG-DNA inh inactive, Mito fusion act inactive, B2AR arrestin inactive and BRCA1 expr act 11µM.
For O=C(NCCc1ccc(Cl)cc1)C1CCN(S(=O)(=O)c2ccc3[nH]ccc3c2)CC1 the results were ERG-DNA inh inactive.
`CCOC(=O)c1cccc(NS(=O)(=O)c2c(C)nc3sc(C)cn3c2=O)c1` gave ERG-DNA inh inactive.
CCCCN(CC)C(=O)CCn1c(=O)c2cccn2c2cccnc21 was read as ERG-DNA inh inactive.
`Cc1coc2c(C)c3oc(=O)cc(-c4ccccc4)c3cc12` gave ERG-DNA inh inactive and BRCA1 expr act inactive.
For CC(C)(C)OC(=O)N/N=C/c1ccc(Br)cc1 the results were ERG-DNA inh inactive, Mito fusion act inactive, B2AR arrestin inactive and BRCA1 expr act 3.5µM.
For CCOC(=O)c1cnc(SCC(C)C)nc1N the results were ERG-DNA inh inactive, Mito fusion act inactive, B2AR arrestin inactive and BRCA1 expr act 7.9µM.
For O=C(Nc1ccc(N2CCCC2)c(Cl)c1)c1ccccc1F the results were BRCA1 expr act 3.16µM.
For O=C(N/N=C/c1c[nH]c2ccccc12)c1ccccc1 the results were ERG-DNA inh inactive, Mito fusion act inactive, B2AR arrestin inactive and BRCA1 expr act 10µM.
Cc1cccc(C2Nc3ccccc3C(=O)N2c2ccccc2)n1 (stereo not drawn) was read as Mito fusion act inactive, B2AR arrestin inactive and BRCA1 expr act inactive.
Screening COC(=O)c1ccc(Cn2nnc3sc4c(c3c2=O)CCCC4)cc1 returned ERG-DNA inh inactive.
For COC(=O)CC1Oc2ccccc2-n2cc(-c3ccc(Cl)cc3)nc21 (stereo not drawn) the results were ERG-DNA inh inactive and BRCA1 expr act inactive.
`Nc1c(-c2ccccc2)cnn1-c1cccc(C(F)(F)F)c1` gave ERG-DNA inh inactive, Mito fusion act inactive, B2AR arrestin inactive and BRCA1 expr act 5.01µM.
For COc1ccc(C(=O)Nc2cc(C(=O)O)cc(C(=O)O)c2)cc1Cl the results were ERG-DNA inh inactive, Mito fusion act inactive, B2AR arrestin inactive and BRCA1 expr act inactive.
`CC(=O)c1ccc(NC(=O)c2sc(-n3nc(C)c(Cc4ccc5c(c4)OCO5)c3C)nc2C)cc1` gave ERG-DNA inh inactive.
For Cn1nnc2cc(C(=O)Nc3cccnc3)ccc21 the results were ERG-DNA inh inactive, Mito fusion act inactive, B2AR arrestin inactive and BRCA1 expr act inactive.
Screening Cn1c(SCC(=O)c2ccccc2)nnc1-c1cnccn1 returned ERG-DNA inh inactive, Mito fusion act inactive, B2AR arrestin inactive and BRCA1 expr act inactive.
For N/C(=N\OC(=O)c1ccc2c(c1)OCO2)c1cccc(Br)c1 the results were ERG-DNA inh inactive, Mito fusion act inactive, B2AR arrestin inactive and BRCA1 expr act inconclusive.
For CCCCn1cnc2c(SCc3cccc(F)c3)nc(N)nc21 the results were ERG-DNA inh inactive and BRCA1 expr act inactive.
O=C(N/N=C/C=C/c1ccc2c(c1)OCO2)c1ccc([N+](=O)[O-])cc1 was read as Mito fusion act inactive, B2AR arrestin inactive and BRCA1 expr act inactive.
CCCc1ccc2oc(C(=O)NCCc3cnn(C)c3)c(C)c2c1 was read as ERG-DNA inh inactive, Mito fusion act inactive, B2AR arrestin inactive and BRCA1 expr act 8.9µM.
Screening CCN(Cc1ccccc1)C(=O)Cn1c(=O)cc(C)c2c(C)nn(-c3cccc(F)c3)c21 returned ERG-DNA inh inactive.
For Cc1ccc(Nc2nc(N)nc(COC(=O)C3=COCCO3)n2)cc1 the results were ERG-DNA inh inactive, Mito fusion act inactive, B2AR arrestin inactive and BRCA1 expr act 4µM.
N#C/C(=C\c1ccc(OCc2ccccc2)cc1)C(=O)Nc1ccc(C(=O)O)cc1 was read as ERG-DNA inh inactive, Mito fusion act inactive, B2AR arrestin inactive and BRCA1 expr act 11µM.
`Cc1ccc(Nc2nc(CSc3nnnn3C)cs2)cc1` gave ERG-DNA inh inactive, Mito fusion act inactive, B2AR arrestin inactive and BRCA1 expr act 3.2µM.
`CC(=O)c1c(C)[nH]c(C(=O)OCC(=O)NCCc2ccc(F)cc2)c1C` gave ERG-DNA inh inactive, Mito fusion act inactive, B2AR arrestin inactive and BRCA1 expr act inactive.
For COc1cc2c(cc1NC(=O)CN(C)Cc1ccc(OC)c(OC)c1)oc1ccccc12 the results were ERG-DNA inh inactive, Mito fusion act 14µM, B2AR arrestin inactive and BRCA1 expr act inactive.
Screening COc1cccc(NC(=O)CCC(=O)Nc2cccc(OC)c2)c1 returned ERG-DNA inh inactive, Mito fusion act inactive, B2AR arrestin inactive and BRCA1 expr act inactive.

Source: PubChem BioAssay (National Center for Advancing Translational Sciences (NCATS))
